Results from PubChem BioAssay AID2570 (National Center for Advancing Translational Sciences (NCATS), 2010).
“And” between values parts separate entries of the source, which are not always exact repeats. Identical values can stand only once. Results filed as inconclusive are left out. The source made the active and inactive calls. The call rests on the fitted dose curve; in most records, active means well fitted curve in the direction sought with a large enough effect; inconclusive means small, poorly fitted or top-dose-only effect, or another doubt; inactive means no such curve, though single readings can be large or run the other way.

Each molecule was assayed against Vasopressin V1b receptor (Homo sapiens) (UniProt P47901) (assay: Counterscreen Concentration-Response Assay for Antagonists of the Neuropeptide S Receptor: Vasopressin Receptor Calcium Signal Transduction). Details: CHO-AVPR1B, vasopressin-stimulated calcium fluorescence, FDSS.
Chain of Vasopressin V1b receptor (Homo sapiens) (P47901 whole entry, looked up): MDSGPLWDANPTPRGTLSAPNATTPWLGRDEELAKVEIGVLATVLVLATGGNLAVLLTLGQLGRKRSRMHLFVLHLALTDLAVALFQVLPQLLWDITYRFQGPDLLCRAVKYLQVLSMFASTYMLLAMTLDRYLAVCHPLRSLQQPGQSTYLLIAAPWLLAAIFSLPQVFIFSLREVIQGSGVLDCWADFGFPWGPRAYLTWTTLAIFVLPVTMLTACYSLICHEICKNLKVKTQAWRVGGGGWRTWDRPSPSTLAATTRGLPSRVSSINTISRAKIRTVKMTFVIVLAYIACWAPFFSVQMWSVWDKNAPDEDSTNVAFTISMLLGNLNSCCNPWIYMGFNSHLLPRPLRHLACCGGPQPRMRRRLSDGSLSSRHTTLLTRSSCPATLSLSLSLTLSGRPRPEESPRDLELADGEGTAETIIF
Text: NIH Chemical Genomics Center [NCGC] NIH Molecular Libraries Probe Production centers Network [MLPCN] MLPCN Grant: X01-DA026210-01 Assay Submitter (PI): Heilig, Markus Alexander NCGC Assay Overview: Neuropeptide S receptor (NPSR), previously known as GPR154, is a recently de-orphanized G protein coupled receptor. Its endogenous ligand is the 20 amino acids peptide Neuropeptide S (NPS). […] NPS and its receptor are found in various tissues. Specifically they are highly expressed in brain areas that have been implicated in modulation of arousal, stress and anxiety. Central administration of NPS in mice produces an unusual profile of activity by inducing wakefulness and arousal, while at the same time suppressing anxiety. Therefore, NPSR may represent a novel drug target for the treatment of sleep and anxiety disorders. To identify NPSR antagonists, we developed a cell-based assay with transfected NPS receptor. NPS can stimulate the production of cAMP as well as release intracellular calcium in Chinese hamster ovary cells stably expressing NPS receptor. This change in intracellular calcium can be detected using a calcium indicator dye on a calcium imaging plate reader system (FDSS). To validate the specific action of compounds on the NPS receptor, a counterscreen was developed that tests compounds' antagonism of AVPR1B vasopressin receptor stimulation by vasopressin. […] shares 27% identity with the NPS receptor.
NCGC Assay Protocol Summary: A Chinese hamster ovary (CHO) cell line stably expressing human vasopressin receptor (AVPR1B) was maintained in F-12 Kaighn's media (Invitrogen, Carlsbad, CA, 21127) supplemented with 10 % FBS, 100 units/ml penicillin, 100 ug/ml streptomycin and 250 ug/ml geneticin at 37C, 5% CO2 in a humidified atmosphere. Before the assay, aliquots of cells were frozen and stored at -135C. The assay was performed on a FDSS-7000 kinetic plate reader in 1536-well format. The maximums of kinetic fluorescence responses were converted into text files using the instrument's software data export utility. Data for antagonist response were normalized to the controls for basal activity (DMSO only) and 100% inhibition (no signal). AC50 values were determined from concentration-response data modeled with the standard Hill equation. CHO-V1B 1536-well FDSS assay protocol: (1) Frozen CHO-V1B cells were thaw, washed once with fresh media and resuspended in F-12 Kaighn's media supplemented with 10 % FBS, 100 units/ml penicillin and 100 ug/ml streptomycin. Cells were plated at 3 ul/well (1200 cells) to black, clear-bottom, tissue-culture treated 1536-well plates, and then cultured at 37C, 5 % CO2 for 16 to 30 hours. (2) Add 3 ul of calcium dye (from High Performance PBX Calcium Assay Kit, BD Biosciences). The calcium dye was prepared according to the manufactory's instruction. (3) Incubation at 37C, 5 % CO2 for 60 min. (4) Add 23 nl/well of compound in DMSO solution. The final titration for each compound was between 0.6 nM and 46 uM. (5) Load plates to FDSS-7000. The following steps were performed on FDSS-7000. (6) Record fluorescent background (Ex 480 nm, Em 520-560 nm) for 10 s. (7) Add 2 ul of stimulation reagent (1X HBSS buffer, 0.1% BSA, 60 nM vasopressin). Record antagonist response (Ex 480 nm, Em 520-560 nm) for 180 s. Keywords: MLSMR, MLPCN, NIH Roadmap, qHTS, NCGC, NPS, Neuropeptide S Antagonists

SMILES	max response
COc1cccc(C2c3c(ncn(-c4ccccc4SC)c3=N)Oc3ccc4ccccc4c32)c1 (stereo not given)	14.8% (inactive)
O=C(CCc1ccccc1)Nc1ncnc2c1C(c1ccccc1)c1c(ccc3ccccc13)O2 (stereo not given)	-23% (inactive)
CCOc1ccc(C2c3c(ncn(-c4ccccc4)c3=N)Oc3ccc4ccccc4c32)cc1OCC (stereo not given)	-23.4% (inactive)
COc1cccc(C2c3c(ncn(-c4ccc(C)cc4)c3=N)Oc3ccc4ccccc4c32)c1 (stereo not given)	-0.274% (inactive)
COc1cccc(C2C(C#N)=C(NC(=O)CCc3ccccc3)Oc3ccc4ccccc4c32)c1 (stereo not given)	10.7% (inactive)
COc1cccc(C2c3c(ncn(-c4cccnc4)c3=N)Oc3ccc4ccccc4c32)c1 (stereo not given)	-4.29% (inactive)
Cc1c(P(=S)(c2ccccc2)c2ccccc2)c2ccccc2n1C/C=C/c1ccccc1	0.93% (inactive)
COc1cccc(C2c3c(ncn(-c4ccccc4Cl)c3=N)Oc3ccc4ccccc4c32)c1 (stereo not given)	1.44% (inactive)
COc1ccc(-n2cnc3c(c2=N)C(c2cccc(OC)c2)c2c(ccc4ccccc24)O3)cc1 (stereo not given)	-14.1% (inactive)
COc1ccc(C2c3c(ncn(CCN4CCOCC4)c3=N)Oc3ccc4ccccc4c32)cc1OC (stereo not given)	-15.6% (inactive)
COc1cccc(C2c3c(ncn(CCN4CCOCC4)c3=N)Oc3ccc4ccccc4c32)c1 (stereo not given)	-2.37% (inactive)
COc1ccc(C2c3c(N)nc(Cc4ccccc4)nc3Oc3ccc4ccccc4c32)cc1OC (stereo not given)	-15.7% (inactive)
COc1ccc(C2c3c(nc(CCCc4ccccc4)[nH]c3=O)Oc3ccc4ccccc4c32)cc1OC (stereo not given)	12% (inactive)
COc1ccc(C2C3=C(N=CN(CCN4CCOCC4)C3N)Oc3ccccc32)cc1OC (stereo not given)	19.6% (inactive)
COc1ccc(C2c3c(N)nc(CCc4ccccc4)nc3Oc3ccc4ccccc4c32)cc1OC (stereo not given)	-20.6% (inactive)
Cc1c(P(=S)(c2ccccc2)c2ccccc2)c2ccccc2n1CCc1ccccc1	-38.1% (inactive)
O=C(c1ccccc1)N(C(=O)c1ccccc1)c1ncnc2c1C(c1ccccc1)c1c(ccc3ccccc13)O2 (stereo not given)	12.9% (inactive)
COc1cccc(C2c3c(ncn(-c4ccc(NC(C)=O)cc4)c3=N)Oc3ccc4ccccc4c32)c1 (stereo not given)	-34.2% (inactive)
COc1cccc(C2c3c(ncn(-c4ccccn4)c3=N)Oc3ccc4ccccc4c32)c1 (stereo not given)	29.6% (inactive)
COc1ccc(C2c3c(ncn(CCN4CCOCC4)c3=N)Oc3ccc4ccccc4c32)cc1 (stereo not given)	-23.1% (inactive)

SMILES	max response
COc1ccc(C2c3c(ncn(CCCc4ccccc4)c3=N)Oc3ccc4ccccc4c32)cc1OC (stereo not given)	11.1% (inactive)
COc1cccc(C2c3c(ncn(Cc4cccs4)c3=N)Oc3ccc4ccccc4c32)c1 (stereo not given)	22.2% (inactive)
O=C(Nc1ncnc2c1C(c1ccccc1)c1c(ccc3ccccc13)O2)c1ccccc1 (stereo not given)	8.3% (inactive)
COc1cccc(C2c3c(ncn(-c4cccc(F)c4)c3=N)Oc3ccc4ccccc4c32)c1 (stereo not given)	-14.9% (inactive)
CCOC(=O)CC(=O)Nc1ncnc2c1C(c1ccccc1)c1c(ccc3ccccc13)O2 (stereo not given)	-17.5% (inactive)
COc1cccc(C2c3c(ncn(-c4ccccc4OC)c3=N)Oc3ccc4ccccc4c32)c1 (stereo not given)	-19.5% (inactive)
Nc1ncnc2c1C(c1ccccc1)c1c(ccc3ccccc13)O2 (stereo not given)	4.27% (inactive)
COc1cccc(C2c3c(ncn(-c4ccccc4C#N)c3=N)Oc3ccc4ccccc4c32)c1 (stereo not given)	2.63% (inactive)
Cc1c(P(=S)(c2ccccc2)c2ccccc2)c2ccccc2n1CCCc1ccccc1	8.85% (inactive)
COc1cccc(C2c3c(ncn(-c4cccc(Br)c4)c3=N)Oc3ccc4ccccc4c32)c1 (stereo not given)	-12.3% (inactive)
COc1cccc(C2c3c(ncn(-c4ccc(F)cc4)c3=N)Oc3ccc4ccccc4c32)c1 (stereo not given)	-36.5% (inactive)
O=C(NCc1ccccc1)Nc1ncnc2c1C(c1ccccc1)c1c(ccc3ccccc13)O2 (stereo not given)	-5.16% (inactive)
COc1cccc(C2c3c(ncn(-c4cccc(C)c4)c3=N)Oc3ccc4ccccc4c32)c1 (stereo not given)	-55.3% (inactive)
Cc1c(P(=S)(c2ccccc2)c2ccccc2)[n+]2ccccc2n1CCCc1ccccc1	-9.72% (inactive)
O=C1OC(c2ccccc2)(c2ccccc2)N2CCN(C(=O)NCc3ccc(F)cc3)CC12 (stereo not given)	22.2% (inactive) and 17.7% (inactive)
COc1cccc(C2c3c(ncn(-c4ccccc4Br)c3=N)Oc3ccc4ccccc4c32)c1 (stereo not given)	18.9% (inactive)
COc1cccc(C2c3c(ncn(-c4ccc(-c5ccccc5)cc4)c3=N)Oc3ccc4ccccc4c32)c1 (stereo not given)	-10.6% (inactive)
COc1cccc(C2c3c(ncn(-c4ccncc4)c3=N)Oc3ccc4ccccc4c32)c1 (stereo not given)	23.2% (inactive)
N=c1c2c(ccn1CCc1ccccc1)Oc1ccc3ccccc3c1C2c1ccccc1 (stereo not given)	11.4% (inactive)
N=c1c2c(ccn1CCCCc1ccccc1)Oc1ccc3ccccc3c1C2c1ccccc1 (stereo not given)	19.5% (inactive)
